Reference: the supplement of paper PMC6555819

How the values were obtained:
Assay in all cases: PBM binding z-score (relative to random genomic background probes); higher = stronger binding; sequences stand for … in GC…GCGATTGACAGCGTAGAATGAAGG
[1] = test system: FXR:RXRa (NR concentration 270 nM, RXRa partner concentration 90 nM)
In short: (§1)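 Ligand-free nuclear receptor dimers were bound for 1 h to custom Agilent 4×180K protein-binding microarrays. Detection used antibodies against each partner (one per run). Binding z-scores rest on regression-normalized fluorescence, with random background probes as the reference.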

[2] = test system: LXRa:RXRa (NR concentration 270 nM, RXRa partner concentration 90 nM)
In short: as §1

[3] = test system: LXRa homodimer (NR concentration 270 nM)
In short: as §1

[4] = test system: LXRb:RXRa (NR concentration 270 nM, RXRa partner concentration 90 nM)
In short: as §1

[5] = test system: LXRb homodimer (NR concentration 270 nM)
In short: as §1

[6] = test system: PPARa:RXRa (NR concentration 270 nM, RXRa partner concentration 90 nM)
In short: as §1

[7] = test system: PPARg:RXRa (NR concentration 180 nM, RXRa partner concentration 90 nM)
In short: as §1

[8] = test system: PPARg:RXRa 270nM:90nM, anti-RXR (NR concentration 270 nM, RXRa partner concentration 90 nM)
In short: as §1

[9] = test system: PPARg:RXRa 30nM:10nM, anti-RXR (NR concentration 30 nM, RXRa partner concentration 10 nM)
In short: as §1

[10] = test system: PPARg:RXRa 90nM:30nM, anti-RXR (NR concentration 90 nM, RXRa partner concentration 30 nM)
In short: as §1

Row | Sequence | PBM binding z-score [1] | PBM binding z-score [2] | PBM binding z-score [3] | PBM binding z-score [4] | PBM binding z-score [5] | PBM binding z-score [6] | PBM binding z-score [7] | PBM binding z-score [8] | PBM binding z-score [9] | PBM binding z-score [10]
1 | CCTTACGGGCCACGAGGTTATAGCACGACGAGCG | 0.333 | 0.406 | -0.158 | 0.202 | -0.806 | 1.44 | 1.29 | 0.67 | -0.315 | 0.471
2 | CCTACTGGGCCATTCAGAGGTCATTGATCATATG | 2.92 | 4.32 | 6.45 | 3.73 | 0.365 | 3.82 | 2.59 | 3.24 | 0.818 | 2.26
3 | CGAACTAGTTCACCAGGACAGTGAAGAGGTTGGA | 0.244 | 0.23 | -0.131 | -0.137 | -0.531 | 0.836 | 0.543 | 0.354 | -0.289 | -0.0706
4 | CGAACTCGGTCAAAGGACAGTGAAAGGCGACGTA | 0.719 | 0.857 | -0.21 | -0.0802 | -0.824 | 2.68 | 5.06 | 5.39 | 3.97 | 5.3
5 | CGTCAAAGTTCAAGTTAACGTAACAGAAAGCAGC | 7.26 | 6.56 | 4.75 | 4.33 | 2.63 | 5.3 | 5.08 | 5.71 | 2.68 | 4.8
6 | TAGCCTAGGTCATTCAGGGGGCAGTATAGAAAGC | 5.76 | 4.78 | 2.16 | 5.66 | 11 | 4.6 | 3.97 | 4.6 | 1.89 | 3.53
7 | ATCGAAAGGTCGTCGAGGTGAGTATACACCGTTT | 4.79 | 4.28 | 0.169 | 3.19 | 0.543 | 4.87 | 3.07 | 3.97 | 1.22 | 2.66
8 | CCTAGCAGGCCAGGTTCACTCAAGCATTTCGCTT | 0.117 | 0.554 | -0.238 | 0.666 | -0.142 | 0.874 | -0.212 | -0.0179 | -0.854 | -0.512
9 | CGAACTAGGTCACCAGGTCAGTGAAGAGGTTGGA | 4.69 | 3.38 | 0.525 | 2.7 | -0.48 | 5.78 | 9.48 | 7.31 | 5.4 | 7.06
10 | CCTAGTTGGGCAGGAGGTCACACACCGGATATGA | 2.73 | 2.97 | 1.41 | 2.79 | -0.389 | 3.7 | 3.31 | 4.01 | 1.77 | 3.33
11 | CGTCCAAGGTCAGTGAGGTCAGTGAATGCCGAGT | 5.29 | 4.25 | 2.06 | 3.89 | -0.0298 | 4.72 | 3.46 | 4.07 | 0.585 | 2.61
12 | CTCGAAAGGTCGAGCTCAGGTGAGTATACCAAAC | 5 | 3.57 | -0.0751 | 3.02 | -0.142 | 4.73 | 2.39 | 3.54 | 1.14 | 2.04
13 | CGAACTAGTTCAAAGGACAGTGAAAGGCGACGTA | -0.112 | -0.0127 | -0.428 | -0.231 | -0.842 | 1.62 | 2.23 | 3.51 | 1.75 | 3.25
14 | ATATGTAAGTTAGGGTCATTCAGAAAGTAGGGAA | 4.8 | 4.5 | 1.55 | 4.13 | 1.31 | 4.91 | 2.88 | 3.41 | 1.15 | 2.64
15 | ACTAGCAGGCCAAGGGTGACTCAAGATTAGTCCG | -0.498 | -0.205 | -0.435 | -0.119 | -1 | 2.13 | 4.45 | 5.29 | 3.6 | 5.35
16 | CGAACTAGGTCAACGGACAGTGAAAGGCGACGTA | 3.7 | 2.16 | -0.117 | 1.22 | -0.431 | 4.75 | 8.09 | 6.86 | 4.42 | 6.52
17 | CCTACTGGGCCAAGGTCATTGAGCAGTCAAAGCA | 3.17 | 3.17 | 0.657 | 2.72 | -0.573 | 4.19 | 4.27 | 4.54 | 1.77 | 3.8
18 | CAAACTAGGTCACAGAGGTCAACGTCCGTGCGTA | 7.51 | 6.49 | 6.37 | 5.93 | 1.62 | 6.75 | 10.3 | 8.36 | 6.69 | 8.46
19 | CCTAGTTGGTCAGGAGGTCACATACCGGATATGA | 3.32 | 3.13 | 1.66 | 3.16 | 0.594 | 3.7 | 3.11 | 3.14 | 1.32 | 2.95
20 | TTTCCAAGGTGAAAGGTCGTTGATGCACGCCTTG | 3.56 | 3.59 | 0.323 | 2.79 | 0.0398 | 5.37 | 7.96 | 7.33 | 6.06 | 7.82
21 | AGTAGCAGGCCAAGGGTCACTCAAGATTAGTCCG | 2.36 | 2.53 | 0.22 | 2.8 | -0.43 | 4.63 | 7.54 | 7.15 | 6.3 | 7.51
22 | CCTGCTAGGTCAATGGTCAGCTCAAGCAGCTCGC | 3.28 | 2.16 | -0.232 | 1.42 | 0.134 | 3.19 | 4.54 | 5.03 | 2.8 | 5.14
23 | CGAACTAGGTCAAAGGACAGTAAAAGGCGACGTA | 4.06 | 2.48 | 0.208 | 2.04 | -0.428 | 5.67 | 9.93 | 8.18 | 7.65 | 8.57
24 | CGATCTAGGTCAAAGGACAGTGAAAGGCGACGTA | 4 | 2.77 | -0.0244 | 1.53 | -0.237 | 5.27 | 10.3 | 8.3 | 8.39 | 9.24

Row | Sequence | PBM binding z-score [1] | PBM binding z-score [2] | PBM binding z-score [3] | PBM binding z-score [4] | PBM binding z-score [5] | PBM binding z-score [6] | PBM binding z-score [7] | PBM binding z-score [8] | PBM binding z-score [9] | PBM binding z-score [10]
25 | CGATCTAGGTCACCAGGACAGTGAAGAGGTTGGA | 3.81 | 2.39 | 0.00222 | 1.59 | -0.455 | 4.81 | 8.42 | 6.67 | 4.33 | 6.26
26 | ACTAGTAGGTCAGCTGAGGTCACACACAATTCGG | 6.7 | 6.09 | 5.43 | 5.14 | 1.5 | 5.36 | 7.75 | 6.54 | 4.28 | 6.26
27 | CCTACTGGGCCATTCAGAGGTTATTGATCATATG | 0.119 | 0.693 | 0.815 | 0.664 | -0.334 | 1.55 | 0.601 | 1.23 | 0.0553 | 0.458
28 | CGAACTAGGTCACCAGGACAGTGGAGAGGTTGGA | 4.02 | 2.46 | 0.169 | 1.58 | -0.484 | 5.13 | 8.7 | 7.06 | 4.41 | 6.57
29 | CCTTACGGGTCAAGGTTATCGCACGGGTGGTACG | 6.04 | 3.62 | 0.367 | 2.95 | 0.18 | 5.07 | 4.85 | 5.31 | 2.29 | 3.7
30 | CCTTGCGGGTCACTGACAGGTTATAGCATTTGGA | 4.69 | 3.74 | 0.0362 | 2.95 | -0.459 | 5.05 | 5.18 | 4.76 | 1.63 | 3.47
31 | AATACAGGGTCACTAGGCCAGAGTGGGTACGAAT | 5.94 | 5.03 | 0.964 | 3.77 | 0.863 | 5.69 | 8.11 | 6.63 | 3.08 | 5.4
32 | AGTCAAAGTTCACGACGAGGTAACGTAAAGCACG | 7.08 | 6.16 | 3.15 | 3.94 | 0.875 | 5.45 | 7.81 | 7.17 | 4.47 | 6.41
33 | ATCGAAAGGTCGACGAGTTGAGTATACACCGTTT | 3.68 | 3.25 | 0.0436 | 2.75 | 0.676 | 3.98 | 2.27 | 2.77 | 1.17 | 1.91
34 | GCTCGGAGGACAAGGTCACAGCTTTGTCCGTAGA | 4.17 | 3.99 | 0.175 | 3.17 | 0.142 | 4.56 | 3.68 | 4.17 | 1.12 | 2.98
35 | CGAACTAGGTCACCAGGACAGTGAAGAGGTTGGA | 3.86 | 2.39 | -0.071 | 1.65 | -0.543 | 5.04 | 8.82 | 7 | 4.54 | 6.65
36 | CAAACTAGGTCACAGAGGTCGAAGTCCGTGCGTA | 4.92 | 4.23 | 1.74 | 3.62 | 0.575 | 5.48 | 9 | 6.93 | 5.15 | 7.32
37 | ATCGAAACGTCGTGAGGTGAGTATACAGAAAGGC | -0.206 | -0.348 | -0.532 | -0.359 | -0.538 | -0.0386 | 0.851 | -0.286 | -0.051 | 0.0788
38 | CCTACTGGGCCAAGGTCATTGCTCAGTCAAAGCA | 3.09 | 3.01 | 0.828 | 2.83 | -0.46 | 3.63 | 3.88 | 4.33 | 1.07 | 3.55
39 | GCTGCTAGGTCAGGTTGGTCTGCTAACGGGTACG | 1.17 | 0.795 | -0.237 | 0.627 | -0.557 | 1.4 | 0.225 | 0.854 | -0.545 | 0.295
40 | CAAACTAGGTCACCGGGAGGTCAAAGTCCGCATG | 6.46 | 6.26 | 6.39 | 5.87 | 1.73 | 6.17 | 9.53 | 8 | 6.05 | 8.25
41 | GATCCAGGGTCAGCTAGAGGCCAGAGTATGGAAA | 4.42 | 2.62 | -0.925 | 2.36 | -1.4 | 4.38 | 3.24 | 3.15 | 0.349 | 1.66
42 | TCTGCTATGTCAACGATGGTCAGCTAATCTGCTA | -0.367 | -0.339 | -1.07 | -0.513 | -0.553 | -0.269 | -0.313 | 0.46 | 1.01 | 0.668
43 | CAAACTAGGTCAAAGGTCAAAGTTGAGCCAACCA | 8.49 | 7.15 | 5.63 | 7.42 | 3.19 | 7.85 | 14 | 11.5 | 12.5 | 13.5
44 | TCTGCTGGGTCAACGATGGTCAGCTAATCTGCTA | 2.59 | 1.95 | -0.835 | 1.16 | -0.168 | 3.19 | 1.92 | 2.57 | 1.69 | 2.14
45 | ATCGAAATGTCGTGAGGTGAGTATACAGAAAGGC | 0.101 | -0.0819 | -0.191 | -0.0754 | -0.00242 | -0.0374 | 0.546 | -0.0357 | -0.12 | 0.0916
46 | ATATCTAGGTTAGGGTCATTCAGAAAGTAGGGAA | 4.54 | 4.26 | 1.73 | 4.39 | 2.24 | 5.65 | 7.73 | 6.5 | 4.33 | 6.58
47 | TCTCGGAGGACACGAAAGGTGAGAGCTCGACATC | 0.988 | 0.364 | -0.458 | -0.112 | -0.994 | 1.22 | 0.346 | 1.01 | 2.1 | 1.25
48 | GATAGTTGGTCAGTAAAAGGTCACACACCGGTCG | 3.47 | 4.21 | 4.89 | 4.06 | 0.786 | 4.57 | 3.46 | 4.68 | 2.35 | 3.8
